CSC inhib = cancer stem cell inhibition; cancer stem cell-like cells viability, luminescence; inhibition, % at 7.5 µM; hit rate 1.1% among 300,000; in the data active = inhibition above about 75%; inconclusive = no clear call, values can overlap the other calls; tested in HMLE shEcad cells
Mdm2 MdmX PPI = human Mdm2/MdmX binding inhibition | SaOS-2 split-luciferase Mdm2/MdmX complementation, luminescence | inhibition, % at 8 µM | hit rate 3% among 330,000 | O15151+Q00987 | AID 485346;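 active = inhibition of at least 50% at 8 µM in the primary screen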
Gli-Sufu block = blocks Gli-Sufu signaling in a luciferase reporter. inhibition, % at 5 µM. AID 588413. Sufu-KO-LIGHT fibroblasts, Gli luciferase reporter luminescence. hit rate 0.74% among 340,000;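 active = inhibition above about 55%, limit read from the data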
Jurkat NFkB inh = lowers PMA/ionomycin-induced NF-kB signal in Jurkat cells. PMA/ionomycin-induced NF-kB luciferase reporter, luminescence. hit rate 0.53% among 330,000. inhibition, % at 4 µM; in the data active = inhibition above about 50%
697 NFkB inh = lowers PMA/ionomycin-induced NF-kB signal in 697 B cells. hit rate 0.33% among 330,000. inhibition, % at 4 µM. AID 435022. 697 B-cell NF-kB luciferase reporter, 16 h; in the data active = inhibition above about 35%
Beta cell apopt = beta cell apoptosis inhibition; protection from apoptosis, % (no concentration beside the values); INS-1E cytokine-induced death, ATP luminescence, 48 h; percent of positive-control rescue, neutral wells zero; hit rate 0.8% among 300,000; AID 435005;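 active = Every replicate reaches about 75%, or at least half do and their mean reaches it too, limit read from the data; inconclusive = At least half of replicates reach the limit but their mean does not; inactive = Under half of replicates reach the limit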;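 note: higher means more ATP so stronger rescue from cytokine killing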
Mdm2-MdmX conf = human Mdm2/MdmX binding inhibition, confirmed; shares compounds with Mdm2 MdmX PPI; luminescent assay; inhibition, % at 8 µM; hit rate 55% among 10,000; AID 489028; in the data active = inhibition above about 40%
FLuc counter = inhibits full-length luciferase, flagging false Mdm2/MdmX hits; SaOS-2 full-length luciferase counterscreen, luminescence; shares compounds with Mdm2 MdmX PPI; hit rate 77% among 6,200; inhibition, % at 8 µM; AID 504607;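 active = mean inhibition at 8 µM reaching about 37%, which flags the compound as non-specific, limit read from the data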;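 note: p53-null SaOS-2 cells with luciferase driven by a doxycycline-inducible promoter; compound on cells about two nights before reading with doxycycline added after day one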
A number is an active result; 0 = inactive; ? = inconclusive; - = no result given; ! = a repeat was not active. A selection: hits, their analogues and other compounds. The true share with any hit is near 4.5%.

SMILES	CSC inhib	Mdm2 MdmX PPI	Gli-Sufu block	Jurkat NFkB inh	697 NFkB inh	Beta cell apopt	Mdm2-MdmX conf	FLuc counter
CCOn1c(-n2nc(C)cc2C)nc2ccccc2c1=O	0	0	0	0	0	0	-	-
CCC(C)C(=O)OC1CCC=C2C=CC(C)C(CCC3CC(O)CC(=O)O3)C21 (stereo not drawn)	-	-	0	-	-	-	-	-
Cc1cc(/C=C2\SC(=S)N(C)C2=O)c(C)n1-c1ccc(O)cc1	0	84.5	0	0	0	0	80.8	50.3
O=C(Nc1ccc(Cl)c(C(F)(F)F)c1)NC1CC2CCCC(C1)N2Cc1ccccc1 (stereo not drawn)	?	83	0	0	0	0	52	60
CSCCC(NC(=O)COc1ccccc1)C(=O)OCc1ccc([N+](=O)[O-])cc1 (stereo not drawn)	0	0	0	0	0	0	-	-
Cc1ccc(S(=O)(=O)C(NC(=O)c2ccccc2)=C(Cl)Cl)cc1	0	65	0	0	0	0	0	-
CCCCCCC[C@@H](C/C=C/CCC(=O)N(C)C/C(=C/Cl)C/C(=C\C(=O)N1CC(OC)=CC1=O)OC)OC	140.0	60.4	0	0	0	0	0	-
O=C1NC(=S)N/C1=C/c1ccc2c(c1)OCO2	0	80.1	0	0	0	0	50.5	91.1
COC(=O)C1=CN(c2cc(C)cc(C)c2)C=C(C(=O)OC)C1c1cccc(F)c1	0	53.5	0	0	0	0	0	106.1
CCOC(=O)c1c(CSC(=N)N)n(-c2ccc(C)cc2)c2cc(Br)c(OC(C)=O)cc12	114.0	91.7	0	0	0	0	0	-
Cc1sc2ncnc(NCc3ccccc3)c2c1C	0	67	0	0	0	0	0	-
COc1ccc(C(=O)N2CCN(c3ccccc3)CC2)cc1S(=O)(=O)N1CCCC1	0	0	0	0	0	0	-	-
CC(C)(C)OC(=O)NCCc1nnc(SCc2ccccc2Cl)o1	0	0	0	0	0	0	-	-
Cc1ccc(C(=O)NC(=C(Cl)Cl)S(=O)(=O)c2ccc(Cl)cc2)cc1	0	0	0	0	0	0	-	-
COc1cc(/C=N/NC(=O)Nc2cccc3nsnc23)cc(OC)c1OC	-	-	0	-	-	-	-	-
O=C1N/C(=C/c2ccc(N3CCCC3)cc2)C(=O)N1c1ccccc1	0	0	0	0	0	0	-	-
O=C(c1ccccc1F)n1c2c(c3ccccc31)CCCC2	0	56	0	0	0	0	44	56
CC(C)NC(=O)c1ccc2c(c1)N(Cc1ccccc1)C(=O)C(C)(C)O2	0	0	0	0	0	0	-	-
CCCCn1c(=O)[nH]c(=O)c2c(C(=O)OCC)cc(-c3ccc(OC(F)F)cc3)nc21	-	57	0	0	0	0	0	-
Cc1nc(SCc2nc3ccccc3[nH]2)c2oc3cc(Br)ccc3c2n1	0	65	0	0	0	0	0	-
COc1cc(NC(=O)CNC(c2ccccc2)c2ccccc2)cc(OC)c1OC	0	0	0	0	0	0	-	-
O=S(=O)(NCc1ccccc1)c1ccc(Cl)cc1	-	0	0	0	0	0	-	-
CCC(C(=O)Nc1ccc([N+](=O)[O-])cn1)c1ccccc1 (stereo not drawn)	0	0	0	0	0	0	-	-
Cc1ccc(NC(=O)Cc2cc(C(=O)O)c3ccccc3n2)c(C)c1	0	82	0	0	0	0	59	40
CCN(CC)c1nc(Nc2ccccc2)nc(Oc2ccc(=O)n(C)n2)n1	0	64	0	0	0	0	0	-
SMILES	CSC inhib	Mdm2 MdmX PPI	Gli-Sufu block	Jurkat NFkB inh	697 NFkB inh	Beta cell apopt	Mdm2-MdmX conf	FLuc counter
O=C(NCCCCCNC(=O)c1cccnc1)c1cccnc1	0	0	0	0	0	0	-	-
O=[N+]([O-])c1ccc(S(=O)(=O)c2ccccc2)nc1	102	95	0	0	0	106	97	50
CCCSc1nsc(NC(=O)Nc2ccc(F)cc2F)n1	95.4	87.4	0	0	0	105.6	59.0	71.3
CCOc1ccc(C(=O)O/N=C(\N)c2ccccn2)cc1	0	95.0	0	0	0	0	86.2	0
COc1ccc(C(=O)N/C(=C\c2ccc(SC)cc2)C(=O)NCCCn2ccnc2)cc1OC	0	0	0	0	0	0	-	-
COc1cccc(CN2CC(C(=O)NCCc3ccc(C)o3)CCC2=O)c1 (stereo not drawn)	0	0	0	0	0	0	-	-
CC1CCCCC1NC(=O)C1CCC(CNc2c(N3CCCCC3)c(=O)c2=O)CC1 (stereo not drawn)	0	0	0	0	0	0	-	-
c1ccc(CCn2c3ccccc3c3nnc(SCc4ccc5nonc5c4)nc32)cc1	-	90.9	0	0	0	0	63.0	43.5
O=C(N/N=C/c1sc(N2CCOCC2)nc1-c1ccccc1)c1cccc(S(=O)(=O)N2CCOCC2)c1	0	76	0	0	0	113	70	43
CN(CC(=O)Nc1ccccc1Cl)C(=O)COC(=O)c1nc(Cl)c(Cl)c(Cl)c1Cl	0	78	0	0	0	0	41	0
COc1ccc(Br)cc1CN1CCN(Cc2c[nH]c3ccccc23)CC1	0	69	0	0	0	79	0	83
CN(CC(=O)Nc1ccc(Cl)c(C(F)(F)F)c1)C(=O)C1CC(=O)N(CCc2ccccc2)C1 (stereo not drawn)	-	51	0	0	0	-	42	61
COc1ccccc1CN(C)C(=O)COC(=O)c1cc(C)oc1C	-	0	0	0	0	-	-	-
O=C(Nc1ccccc1)c1cc([N+](=O)[O-])ccc1Cl	0	0	0	0	0	0	-	-
O=[N+]([O-])c1cnc(Sc2ccncn2)s1	107	97	0	0	0	109	100	52
COc1cccc(CN2CCN(S(=O)(=O)c3ccc(Br)cc3)CC2)c1	0	0	0	0	0	0	-	-
CCOC(=O)N1CCN(C(=O)CSC2=NS(=O)(=O)c3cc(F)ccc3N2)CC1	0	0	0	0	0	0	-	-
Cc1nnc(NC(=O)c2nc(S(=O)(=O)Cc3ccccc3)ncc2Cl)s1	-	85.2	0	0	0	-	0	-
N#C/C(=C/c1ccc(-c2cccc([N+](=O)[O-])c2)o1)C(=O)Nc1nc(-c2cccs2)cs1	-	-	0	-	-	-	-	-
N#C/C(=C\c1ccc(Cl)c([N+](=O)[O-])c1)c1ccccn1	0	87	0	0	0	0	0	-
Cc1ccc(NC(=S)Nc2cc(-c3ccccc3)[nH]n2)cc1Cl	0	0	0	0	0	0	-	-
C=CCC[C@H](Cc1ccc(F)cc1)C(=O)O[C@H](CNC(=O)[C@@H](CC=C)CC(=O)N(CCO)Cc1ccccc1)c1ccccc1	96.5	63.3	0	0	0	0	0	-
CC(C)(C)OC(=O)[C@H](Cc1ccccc1)NC(=O)c1nc[nH]c1C(=O)N[C@@H](Cc1ccccc1)C(=O)OC(C)(C)C	0	86	0	0	0	0	0	-
